# Test results as given in PubChem BioAssay (NCI).
# Where “and” joins values, the source holds several entries; their conditions need not be identical. Equal entries are not always repeated. About 79,000 compounds went through this panel and 15% of them were active in at least one assay; those are over-represented in the sample as a whole. A number with no mark means an inactive call. Calls of active or inactive are those of the source. Rule as the data show it: active = growth inhibition above about 70%; inactive = the rest.
# Experiments:
# [1] = NCI Yeast Anticancer Drug Screen. Data for the rad52 strain (AID 147);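 also: 0% = growth of vehicle-treated control cultures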; settings: S. cerevisiae rad52 mutant growth inhibition, stronger effect = higher value
# Outline: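 Vehicle-treated cultures served as the reference for growth inhibition of compound-exposed yeast bearing a DNA repair mutation.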
# [2] = NCI Yeast Anticancer Drug Screen. Data for the wt1 strain (AID 149);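 also: 0% = growth of vehicle-treated wt1 cultures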; settings: S. cerevisiae wt1 strain (SPY 50644) growth inhibition, stronger effect = higher value
# Outline: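 Readout: yeast growth inhibition, normalised to vehicle controls, in the wt1 strain exposed to test compounds.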
# [3] = NCI Yeast Anticancer Drug Screen. Data for the rad50EPP+ strain (AID 151);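 also: 0% = growth of vehicle-treated control cultures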; settings: S. cerevisiae rad50 mutant strain, stronger effect = higher value
# Outline: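 In this screen, rad50EPP+ yeast were exposed to compounds. Growth inhibition was scored against vehicle-treated controls.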
# [4] = NCI Yeast Anticancer Drug Screen. Data for the mgt1 strain (AID 153); settings: S. cerevisiae mgt1 mutant growth inhibition, stronger effect = higher value
# Outline: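 mgt1 strain exposed; growth vs vehicle control recorded as inhibition.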
# [5] = NCI Yeast Anticancer Drug Screen. Data for the rad50 strain (AID 155);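 also: 0% = growth of vehicle-only cultures of the same strain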; settings: S. cerevisiae rad50 strain growth inhibition, stronger effect = higher value
# Outline: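 Compounds were tested on a yeast strain with an engineered DNA damage repair alteration; the reported value is growth inhibition normalised to vehicle treatment.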
# [6] = NCI Yeast Anticancer Drug Screen. Data for the mec2-1 strain (AID 157); settings: S. cerevisiae mec2-1 strain, stronger effect = higher value
# Outline: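 Vehicle-treated cultures served as reference for growth inhibition of compound-exposed mec2-1 yeast.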
# [7] = NCI Yeast Anticancer Drug Screen. Data for the rad14 strain (AID 159);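 also: 0% = growth of vehicle-treated control cultures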; settings: S. cerevisiae rad14 strain growth inhibition, stronger effect = higher value
# Outline: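 Compound-treated yeast with a defined DNA-repair lesion; growth inhibition normalised to vehicle-treated cultures.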
# [8] = NCI Yeast Anticancer Drug Screen. Data for the sgs1 mgt1 strain (AID 161);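 also: 0% = growth of cultures given vehicle only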; settings: S. cerevisiae sgs1 mgt1 strain, stronger effect = higher value
# Outline: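 Mutant yeast exposed to compound; growth scored against vehicle-only wells.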
# [9] = NCI Yeast Anticancer Drug Screen. Data for the CLN2oe strain (AID 163);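 also: 0% = growth of vehicle-only control cultures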; settings: S. cerevisiae CLN2oe strain, stronger effect = higher value
# Outline: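 Inhibition relative to vehicle-treated yeast is reported. Cells: strain with genetic alteration in cell-cycle control, grown with compound.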
# [10] = NCI Yeast Anticancer Drug Screen. Data for the cln2 rad14 strain (AID 165);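 also: 0% = growth equal to vehicle treated cultures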; settings: S. cerevisiae cln2 rad14 strain, stronger effect = higher value
# Outline: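 Each compound was tested on cln2 rad14 yeast. Inhibition of growth was calculated against vehicle-exposed controls.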
# [11] = NCI Yeast Anticancer Drug Screen. Data for the bub3 strain (AID 167); settings: S. cerevisiae bub3 mutant strain, stronger effect = higher value
# Outline: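 Growth of a checkpoint-deficient yeast mutant is measured after compound exposure. Values represent inhibition relative to vehicle.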
# [12] = NCI Yeast Anticancer Drug Screen. Data for the mlh1 strain (AID 171);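 also: 0% = growth of vehicle-treated control cultures of the same strain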; settings: S. cerevisiae mlh1 strain growth inhibition, stronger effect = higher value
# Outline: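 Vehicle-normalised growth inhibition of a repair- or checkpoint-altered yeast strain following compound treatment.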
# [13] = NCI Yeast Anticancer Drug Screen. Data for the sgs1 strain (AID 173);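 also: 0% = growth of vehicle-only control cultures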; settings: S. cerevisiae sgs1 mutant, stronger effect = higher value
# Outline: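 Screen format: yeast with repair or checkpoint alterations, compound exposure, growth read relative to vehicle.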
# [14] = NCI Yeast Anticancer Drug Screen. Data for the mlh1 rad18 strain (AID 175); settings: S. cerevisiae mlh1 rad18 strain growth inhibition, stronger effect = higher value
# Outline: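 Vehicle-treated cultures served as the reference for growth inhibition in a yeast strain carrying DNA damage repair alterations exposed to each compound.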
# [15] = NCI Yeast Anticancer Drug Screen. Data for the rad18 strain (AID 177); settings: S. cerevisiae rad18 mutant growth inhibition, stronger effect = higher value
# Outline: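 Test articles were incubated with altered yeast defective in DNA damage repair. Results are given as inhibition of growth versus vehicle.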
# [16] = at 5.0 µM (retest, dose inferred, filed as 0.5)
# [17] = at 50.0 µM (retest, dose inferred, filed as 5.0)
compound,measurement,setting,value
S=C1NC2(CCCCC2)NC12CCCCC2,growth inhibition,[1]; at 1.2 µM,-1%
same,growth inhibition,[1]; at 3.7 µM,-5%
same,growth inhibition,[1]; at 11.0 µM,-3%
same,growth inhibition,[1]; at 33.0 µM,2%
same,growth inhibition,[1]; at 100.0 µM,-1%
same,growth inhibition,[2]; at 1.2 µM,-2%
same,growth inhibition,[2]; at 3.7 µM,-3%
same,growth inhibition,[2]; at 11.0 µM,3%
same,growth inhibition,[2]; at 33.0 µM,8%
same,growth inhibition,[2]; at 100.0 µM,13%
same,growth inhibition,[3]; at 1.2 µM,-2%
same,growth inhibition,[3]; at 3.7 µM,0%
same,growth inhibition,[3]; at 11.0 µM,2%
same,growth inhibition,[3]; at 33.0 µM,8%
same,growth inhibition,[3]; at 100.0 µM,7%
same,growth inhibition,[4]; at 1.2 µM,-2%
same,growth inhibition,[4]; at 3.7 µM,-8%
same,growth inhibition,[4]; at 11.0 µM,5%
same,growth inhibition,[4]; at 33.0 µM,17%
same,growth inhibition,[4]; at 100.0 µM,10%
same,growth inhibition,[5]; at 1.2 µM,0%
same,growth inhibition,[5]; at 3.7 µM,9%
same,growth inhibition,[5]; [16],11%
same,growth inhibition,[5]; at 11.0 µM,19%
same,growth inhibition,[5]; at 33.0 µM,19%
same,growth inhibition,[5]; [17],33%
same,growth inhibition,[5]; at 50.0 µM,44.9%
same,growth inhibition,[5]; at 100.0 µM,11%
same,growth inhibition,[6]; at 1.2 µM,-12%
same,growth inhibition,[6]; at 3.7 µM,-19%
same,growth inhibition,[6]; [16],3%
same,growth inhibition,[6]; at 11.0 µM,-18%
same,growth inhibition,[6]; at 33.0 µM,-1%
same,growth inhibition,[6]; [17],23%
same,growth inhibition,[6]; at 50.0 µM,4.85%
same,growth inhibition,[6]; at 100.0 µM,2%
same,growth inhibition,[7]; at 1.2 µM,-2%
same,growth inhibition,[7]; at 3.7 µM,-7%
same,growth inhibition,[7]; at 11.0 µM,-1%
same,growth inhibition,[7]; at 33.0 µM,0%
same,growth inhibition,[7]; at 100.0 µM,3%
same,growth inhibition,[8]; [16],30%
same,growth inhibition,[8]; [17],69%
same,growth inhibition,[8]; at 50.0 µM,13.8%
same,growth inhibition,[9]; at 1.2 µM,-7%
same,growth inhibition,[9]; at 3.7 µM,-3%
same,growth inhibition,[9]; at 11.0 µM,-2%
same,growth inhibition,[9]; at 33.0 µM,6%
same,growth inhibition,[9]; at 100.0 µM,9%
same,growth inhibition,[10]; [16],-30%
same,growth inhibition,[10]; [17],2%
same,growth inhibition,[10]; at 50.0 µM,-2%
same,growth inhibition,[11]; at 1.2 µM,-18%
same,growth inhibition,[11]; at 3.7 µM,-14%
same,growth inhibition,[11]; [16],16%
same,growth inhibition,[11]; at 11.0 µM,3%
same,growth inhibition,[11]; at 33.0 µM,2%
same,growth inhibition,[11]; [17],20%
same,growth inhibition,[11]; at 50.0 µM,14.5%
same,growth inhibition,[11]; at 100.0 µM,6%
same,growth inhibition,[12]; at 1.2 µM,-6%
same,growth inhibition,[12]; at 3.7 µM,-5%
same,growth inhibition,[12]; at 11.0 µM,0%
same,growth inhibition,[12]; at 33.0 µM,1%
same,growth inhibition,[12]; at 100.0 µM,-2%
same,growth inhibition,[13]; at 1.2 µM,-1%
same,growth inhibition,[13]; at 3.7 µM,-3%
same,growth inhibition,[13]; at 11.0 µM,2%
same,growth inhibition,[13]; at 33.0 µM,8%
same,growth inhibition,[13]; at 100.0 µM,12%
same,growth inhibition,[14]; [16],-9%
same,growth inhibition,[14]; [17],49%
same,growth inhibition,[14]; at 50.0 µM,27.3%
same,growth inhibition,[15]; at 1.2 µM,-3%
same,growth inhibition,[15]; at 3.7 µM,-1%
same,growth inhibition,[15]; at 11.0 µM,15%
same,growth inhibition,[15]; at 33.0 µM,24%
same,growth inhibition,[15]; at 100.0 µM,7%
N#CC(C#N)=Cc1ccc(C#N)cc1,growth inhibition,[1]; at 1.2 µM,0%
same,growth inhibition,[1]; at 3.7 µM,-4%
same,growth inhibition,[1]; at 11.0 µM,-1%
same,growth inhibition,[1]; at 33.0 µM,0%
same,growth inhibition,[1]; at 100.0 µM,11%
same,growth inhibition,[2]; at 1.2 µM,-2%
same,growth inhibition,[2]; at 3.7 µM,-2%
same,growth inhibition,[2]; at 11.0 µM,-3%
same,growth inhibition,[2]; at 33.0 µM,-2%
same,growth inhibition,[2]; at 100.0 µM,3%
same,growth inhibition,[3]; at 1.2 µM,-2%
same,growth inhibition,[3]; at 3.7 µM,-2%
same,growth inhibition,[3]; at 11.0 µM,0%
same,growth inhibition,[3]; at 33.0 µM,0%
same,growth inhibition,[3]; at 100.0 µM,0%
same,growth inhibition,[4]; at 1.2 µM,-2%
same,growth inhibition,[4]; at 3.7 µM,-2%
same,growth inhibition,[4]; at 11.0 µM,0%
same,growth inhibition,[4]; at 33.0 µM,-3%
same,growth inhibition,[4]; at 100.0 µM,1%
same,growth inhibition,[5]; at 1.2 µM,1%
same,growth inhibition,[5]; at 3.7 µM,-4%
same,growth inhibition,[5]; [16],-109%
same,growth inhibition,[5]; at 11.0 µM,2%
same,growth inhibition,[5]; at 33.0 µM,10%
same,growth inhibition,[5]; [17],90% (active)
same,growth inhibition,[5]; at 50.0 µM,-6.65% and 24.1%
same,growth inhibition,[5]; at 100.0 µM,9%
same,growth inhibition,[6]; at 1.2 µM,3%
same,growth inhibition,[6]; at 3.7 µM,0%
same,growth inhibition,[6]; [16],-47%
same,growth inhibition,[6]; at 11.0 µM,6%
same,growth inhibition,[6]; at 33.0 µM,3%
same,growth inhibition,[6]; [17],15%
same,growth inhibition,[6]; at 50.0 µM,-8.25% and 5.55%
same,growth inhibition,[6]; at 100.0 µM,7%
same,growth inhibition,[7]; at 1.2 µM,1%
same,growth inhibition,[7]; at 3.7 µM,1%
same,growth inhibition,[7]; at 11.0 µM,2%
same,growth inhibition,[7]; at 33.0 µM,6%
same,growth inhibition,[7]; at 100.0 µM,16%
same,growth inhibition,[8]; [16],-56%
same,growth inhibition,[8]; [17],62%
same,growth inhibition,[8]; at 50.0 µM,-16.8% and -0.4%
same,growth inhibition,[9]; at 1.2 µM,-4%
same,growth inhibition,[9]; at 3.7 µM,-2%
same,growth inhibition,[9]; at 11.0 µM,1%
same,growth inhibition,[9]; at 33.0 µM,0%
same,growth inhibition,[9]; at 100.0 µM,11%
same,growth inhibition,[10]; [16],-60%
same,growth inhibition,[10]; [17],-7%
same,growth inhibition,[10]; at 50.0 µM,50.4% and 4.05%
same,growth inhibition,[11]; at 1.2 µM,-4%
same,growth inhibition,[11]; at 3.7 µM,-8%
same,growth inhibition,[11]; [16],-65%
same,growth inhibition,[11]; at 11.0 µM,-7%
same,growth inhibition,[11]; at 33.0 µM,-7%
same,growth inhibition,[11]; [17],51%
same,growth inhibition,[11]; at 50.0 µM,-0.75% and 31.1%
same,growth inhibition,[11]; at 100.0 µM,7%
same,growth inhibition,[12]; at 1.2 µM,8%
same,growth inhibition,[12]; at 3.7 µM,-4%
same,growth inhibition,[12]; at 11.0 µM,-1%
same,growth inhibition,[12]; at 33.0 µM,1%
same,growth inhibition,[12]; at 100.0 µM,2%
same,growth inhibition,[13]; at 1.2 µM,-1%
same,growth inhibition,[13]; at 3.7 µM,-2%
same,growth inhibition,[13]; at 11.0 µM,-2%
same,growth inhibition,[13]; at 33.0 µM,-2%
same,growth inhibition,[13]; at 100.0 µM,14%
same,growth inhibition,[14]; [16],-109%
same,growth inhibition,[14]; [17],76% (active)
same,growth inhibition,[14]; at 50.0 µM,-24.6% and 16.7%
same,growth inhibition,[15]; at 1.2 µM,-1%
same,growth inhibition,[15]; at 3.7 µM,-1%
same,growth inhibition,[15]; at 11.0 µM,-1%
same,growth inhibition,[15]; at 33.0 µM,0%
same,growth inhibition,[15]; at 100.0 µM,9%
